ChEMBL document CHEMBL1961873, “Compounds: GSK PKIS; Assays: Nanosyn kinase panel” (2012)

Columns and labels:
[1] = molecular target: Ribosomal protein S6 kinase alpha-6 (Homo sapiens) (UniProt Q9UK32); settings: at 1 µM;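 note: each value is a mean inhibition of RSK4 from a GSK PKIS panel screen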
[2] = molecular target: T1, Serine/threonine-protein kinase Sgk1 (Homo sapiens) (UniProt O00141); settings: at 0.1 µM
T1 sequence (whole entry): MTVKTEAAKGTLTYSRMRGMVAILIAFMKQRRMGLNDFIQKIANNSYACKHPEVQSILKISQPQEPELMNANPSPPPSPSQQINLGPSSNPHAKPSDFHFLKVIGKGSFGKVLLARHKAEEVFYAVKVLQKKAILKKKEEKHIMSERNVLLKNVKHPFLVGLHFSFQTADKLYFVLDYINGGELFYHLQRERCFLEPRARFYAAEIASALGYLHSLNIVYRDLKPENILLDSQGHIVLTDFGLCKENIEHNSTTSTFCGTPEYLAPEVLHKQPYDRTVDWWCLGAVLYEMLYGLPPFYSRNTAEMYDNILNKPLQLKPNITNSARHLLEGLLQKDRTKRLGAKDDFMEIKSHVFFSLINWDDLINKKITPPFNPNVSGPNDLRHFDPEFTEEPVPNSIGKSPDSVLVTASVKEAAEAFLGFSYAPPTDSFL

[3] = molecular target: T1, Serine/threonine-protein kinase Sgk1 (Homo sapiens); settings: at 1 µM
[4] = molecular target: T2, Serine/threonine-protein kinase Sgk2 (Homo sapiens) (UniProt Q9HBY8); settings: at 0.1 µM
T2 sequence (whole entry): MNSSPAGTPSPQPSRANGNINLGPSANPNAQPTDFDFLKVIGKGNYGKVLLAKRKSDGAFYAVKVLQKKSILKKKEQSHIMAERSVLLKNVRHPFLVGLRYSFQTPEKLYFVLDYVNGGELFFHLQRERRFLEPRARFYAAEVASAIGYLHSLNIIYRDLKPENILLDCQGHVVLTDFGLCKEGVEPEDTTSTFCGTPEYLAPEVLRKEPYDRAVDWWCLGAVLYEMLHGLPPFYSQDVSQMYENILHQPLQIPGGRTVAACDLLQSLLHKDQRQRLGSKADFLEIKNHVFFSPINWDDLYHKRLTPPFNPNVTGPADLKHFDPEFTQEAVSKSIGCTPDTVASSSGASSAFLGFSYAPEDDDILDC

[5] = molecular target: T2, Serine/threonine-protein kinase Sgk2 (Homo sapiens); settings: at 1 µM
[6] = molecular target: T3, Serine/threonine-protein kinase Sgk3 (Homo sapiens) (UniProt Q96BR1); settings: at 0.1 µM
T3 sequence (whole entry): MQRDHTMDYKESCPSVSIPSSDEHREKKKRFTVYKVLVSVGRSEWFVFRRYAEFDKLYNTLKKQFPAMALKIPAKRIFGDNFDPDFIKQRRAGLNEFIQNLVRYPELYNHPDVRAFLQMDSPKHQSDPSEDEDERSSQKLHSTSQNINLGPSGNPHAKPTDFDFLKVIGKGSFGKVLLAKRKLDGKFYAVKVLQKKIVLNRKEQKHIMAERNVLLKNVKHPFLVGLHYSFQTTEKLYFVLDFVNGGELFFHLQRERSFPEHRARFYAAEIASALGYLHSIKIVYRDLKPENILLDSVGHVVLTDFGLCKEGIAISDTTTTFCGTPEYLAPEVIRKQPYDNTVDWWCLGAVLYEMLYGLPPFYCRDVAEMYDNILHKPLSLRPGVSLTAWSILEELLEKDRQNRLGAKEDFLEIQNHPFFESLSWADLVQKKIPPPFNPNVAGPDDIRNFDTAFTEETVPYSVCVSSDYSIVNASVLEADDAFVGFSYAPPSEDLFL

[7] = molecular target: T3, Serine/threonine-protein kinase Sgk3 (Homo sapiens); settings: at 1 µM
[8] = molecular target: 5'-AMP-activated protein kinase catalytic subunit alpha-1 (Homo sapiens) (UniProt Q13131); settings: at 0.1 µM
[9] = molecular target: 5'-AMP-activated protein kinase catalytic subunit alpha-1 (Homo sapiens) (UniProt Q13131); settings: at 1 µM
[10] = molecular target: 5'-AMP-activated protein kinase catalytic subunit alpha-2 (Homo sapiens) (UniProt P54646); settings: at 0.1 µM
[11] = molecular target: 5'-AMP-activated protein kinase catalytic subunit alpha-2 (Homo sapiens) (UniProt P54646); settings: at 1 µM
[12] = molecular target: T4, NUAK family SNF1-like kinase 1 (Homo sapiens) (UniProt O60285); settings: at 0.1 µM
T4 sequence (whole entry): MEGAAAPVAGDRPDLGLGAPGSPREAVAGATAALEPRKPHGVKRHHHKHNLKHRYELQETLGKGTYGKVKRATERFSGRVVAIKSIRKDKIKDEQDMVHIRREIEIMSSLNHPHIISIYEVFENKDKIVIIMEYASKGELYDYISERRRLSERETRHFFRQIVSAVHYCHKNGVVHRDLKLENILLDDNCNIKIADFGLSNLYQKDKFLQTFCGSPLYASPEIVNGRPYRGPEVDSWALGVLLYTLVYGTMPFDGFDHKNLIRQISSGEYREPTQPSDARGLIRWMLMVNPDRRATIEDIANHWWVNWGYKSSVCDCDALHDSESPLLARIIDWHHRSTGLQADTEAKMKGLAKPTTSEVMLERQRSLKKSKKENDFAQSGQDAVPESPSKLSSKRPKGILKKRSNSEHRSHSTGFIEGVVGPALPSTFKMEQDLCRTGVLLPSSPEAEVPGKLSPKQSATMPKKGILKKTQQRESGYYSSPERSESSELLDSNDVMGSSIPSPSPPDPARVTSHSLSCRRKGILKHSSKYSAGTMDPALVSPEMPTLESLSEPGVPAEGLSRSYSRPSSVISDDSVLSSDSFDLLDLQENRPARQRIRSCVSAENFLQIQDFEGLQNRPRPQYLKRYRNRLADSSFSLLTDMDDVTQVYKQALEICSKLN

[13] = molecular target: T4, NUAK family SNF1-like kinase 1 (Homo sapiens); settings: at 1 µM
[14] = molecular target: T5, Serine/threonine-protein kinase BRSK1 (Homo sapiens) (UniProt Q8TDC3); settings: at 0.1 µM
T5 sequence (whole entry): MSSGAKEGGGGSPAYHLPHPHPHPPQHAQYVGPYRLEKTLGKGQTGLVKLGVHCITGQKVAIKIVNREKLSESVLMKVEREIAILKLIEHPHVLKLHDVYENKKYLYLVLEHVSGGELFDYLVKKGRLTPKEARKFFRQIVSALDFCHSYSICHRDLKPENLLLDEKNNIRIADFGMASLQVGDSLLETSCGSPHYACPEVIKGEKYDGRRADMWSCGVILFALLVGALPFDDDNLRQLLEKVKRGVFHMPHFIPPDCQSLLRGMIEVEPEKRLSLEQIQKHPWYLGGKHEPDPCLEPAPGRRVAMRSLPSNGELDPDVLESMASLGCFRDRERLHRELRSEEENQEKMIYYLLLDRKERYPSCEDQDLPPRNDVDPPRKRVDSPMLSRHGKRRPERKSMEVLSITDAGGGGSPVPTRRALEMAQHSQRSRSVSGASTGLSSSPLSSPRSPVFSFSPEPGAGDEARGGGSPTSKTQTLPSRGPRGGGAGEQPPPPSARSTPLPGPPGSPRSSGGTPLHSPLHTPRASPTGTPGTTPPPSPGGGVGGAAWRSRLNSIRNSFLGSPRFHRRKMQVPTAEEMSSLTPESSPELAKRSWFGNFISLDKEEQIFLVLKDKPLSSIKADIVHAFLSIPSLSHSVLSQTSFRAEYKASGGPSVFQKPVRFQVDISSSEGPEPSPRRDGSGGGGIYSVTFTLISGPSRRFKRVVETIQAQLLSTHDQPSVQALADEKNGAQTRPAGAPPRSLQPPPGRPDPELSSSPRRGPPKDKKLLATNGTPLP

[15] = molecular target: T5, Serine/threonine-protein kinase BRSK1 (Homo sapiens); settings: at 1 µM
[16] = molecular target: T6, Serine/threonine-protein kinase BRSK2 (Homo sapiens) (UniProt Q8IWQ3); settings: at 0.1 µM
T6 sequence (whole entry): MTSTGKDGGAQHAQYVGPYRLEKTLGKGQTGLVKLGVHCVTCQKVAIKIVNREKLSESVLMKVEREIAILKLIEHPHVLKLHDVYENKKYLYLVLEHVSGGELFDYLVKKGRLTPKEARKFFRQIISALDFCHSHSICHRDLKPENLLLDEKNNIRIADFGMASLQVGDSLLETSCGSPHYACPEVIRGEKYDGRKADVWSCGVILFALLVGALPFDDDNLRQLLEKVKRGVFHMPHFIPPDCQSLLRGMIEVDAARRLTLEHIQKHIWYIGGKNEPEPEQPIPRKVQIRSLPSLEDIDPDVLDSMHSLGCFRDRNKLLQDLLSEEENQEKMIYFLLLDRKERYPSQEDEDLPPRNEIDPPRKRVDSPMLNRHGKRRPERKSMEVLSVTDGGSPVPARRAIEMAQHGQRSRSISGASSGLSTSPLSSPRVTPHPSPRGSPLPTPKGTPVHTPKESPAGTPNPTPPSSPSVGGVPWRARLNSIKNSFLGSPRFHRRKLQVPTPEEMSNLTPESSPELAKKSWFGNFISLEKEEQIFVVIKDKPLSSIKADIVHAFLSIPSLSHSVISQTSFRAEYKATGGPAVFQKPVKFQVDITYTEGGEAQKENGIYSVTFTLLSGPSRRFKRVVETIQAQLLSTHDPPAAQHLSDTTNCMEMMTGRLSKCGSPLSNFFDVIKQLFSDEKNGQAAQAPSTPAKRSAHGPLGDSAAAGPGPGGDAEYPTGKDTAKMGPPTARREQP

[17] = molecular target: T6, Serine/threonine-protein kinase BRSK2 (Homo sapiens); settings: at 1 µM
[18] = molecular target: Calcium/calmodulin-dependent protein kinase type 1D (Homo sapiens) (UniProt Q8IU85); settings: at 0.1 µM
[19] = molecular target: Calcium/calmodulin-dependent protein kinase type 1D (Homo sapiens) (UniProt Q8IU85); settings: at 1 µM
[20] = molecular target: Calcium/calmodulin-dependent protein kinase type II subunit alpha (Homo sapiens) (UniProt Q9UQM7); settings: at 0.1 µM;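 note: reported values are averages (mean inhibition of CAMK2A)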
Calcium/calmodulin-dependent protein kinase type II subunit alpha (Homo sapiens), sequence (Q9UQM7 whole entry): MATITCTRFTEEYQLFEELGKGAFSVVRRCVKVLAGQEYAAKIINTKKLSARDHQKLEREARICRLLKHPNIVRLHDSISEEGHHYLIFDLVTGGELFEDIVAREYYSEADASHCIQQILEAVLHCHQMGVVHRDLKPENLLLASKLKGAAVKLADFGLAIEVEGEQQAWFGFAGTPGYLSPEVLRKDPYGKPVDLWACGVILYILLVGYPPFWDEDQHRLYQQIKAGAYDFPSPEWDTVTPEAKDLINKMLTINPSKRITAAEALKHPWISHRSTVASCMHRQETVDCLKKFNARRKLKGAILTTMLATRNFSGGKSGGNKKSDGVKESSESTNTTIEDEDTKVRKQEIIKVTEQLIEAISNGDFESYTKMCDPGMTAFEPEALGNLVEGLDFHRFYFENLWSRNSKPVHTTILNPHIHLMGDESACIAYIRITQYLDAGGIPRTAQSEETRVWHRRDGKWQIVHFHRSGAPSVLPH

5'-AMP-activated protein kinase catalytic subunit alpha-2 (Homo sapiens), sequence (P54646 whole entry, looked up): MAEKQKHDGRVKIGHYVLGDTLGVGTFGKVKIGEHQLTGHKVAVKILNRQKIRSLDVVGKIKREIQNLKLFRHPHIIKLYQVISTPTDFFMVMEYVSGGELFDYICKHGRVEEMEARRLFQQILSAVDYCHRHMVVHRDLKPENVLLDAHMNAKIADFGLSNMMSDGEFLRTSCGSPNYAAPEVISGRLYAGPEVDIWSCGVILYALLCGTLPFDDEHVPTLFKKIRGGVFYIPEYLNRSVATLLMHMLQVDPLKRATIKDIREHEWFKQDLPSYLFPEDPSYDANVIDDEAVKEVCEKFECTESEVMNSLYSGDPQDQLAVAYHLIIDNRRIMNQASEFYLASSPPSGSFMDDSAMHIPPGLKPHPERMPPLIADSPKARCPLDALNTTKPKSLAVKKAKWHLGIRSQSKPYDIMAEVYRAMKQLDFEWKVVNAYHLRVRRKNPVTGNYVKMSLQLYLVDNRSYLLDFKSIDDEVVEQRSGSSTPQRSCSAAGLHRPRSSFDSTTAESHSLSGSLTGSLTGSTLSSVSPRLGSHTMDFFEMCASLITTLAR
5'-AMP-activated protein kinase catalytic subunit alpha-1 (Homo sapiens), sequence (Q13131 whole entry, looked up): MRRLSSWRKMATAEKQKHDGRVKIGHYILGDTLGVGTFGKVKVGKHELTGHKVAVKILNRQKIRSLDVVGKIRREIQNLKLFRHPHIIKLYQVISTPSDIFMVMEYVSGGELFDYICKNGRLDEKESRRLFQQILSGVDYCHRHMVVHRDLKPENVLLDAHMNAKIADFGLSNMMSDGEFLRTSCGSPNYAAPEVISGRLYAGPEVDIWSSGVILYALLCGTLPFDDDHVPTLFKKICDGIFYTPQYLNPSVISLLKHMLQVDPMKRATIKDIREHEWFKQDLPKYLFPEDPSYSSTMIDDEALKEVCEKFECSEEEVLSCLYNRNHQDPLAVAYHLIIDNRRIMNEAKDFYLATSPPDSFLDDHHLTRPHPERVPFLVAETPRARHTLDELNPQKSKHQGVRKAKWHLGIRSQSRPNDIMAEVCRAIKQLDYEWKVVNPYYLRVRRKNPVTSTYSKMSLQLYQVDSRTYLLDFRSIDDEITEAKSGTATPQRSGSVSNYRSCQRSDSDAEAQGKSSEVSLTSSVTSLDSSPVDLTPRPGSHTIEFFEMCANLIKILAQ
Calcium/calmodulin-dependent protein kinase type 1D (Homo sapiens), sequence (Q8IU85 whole entry, looked up): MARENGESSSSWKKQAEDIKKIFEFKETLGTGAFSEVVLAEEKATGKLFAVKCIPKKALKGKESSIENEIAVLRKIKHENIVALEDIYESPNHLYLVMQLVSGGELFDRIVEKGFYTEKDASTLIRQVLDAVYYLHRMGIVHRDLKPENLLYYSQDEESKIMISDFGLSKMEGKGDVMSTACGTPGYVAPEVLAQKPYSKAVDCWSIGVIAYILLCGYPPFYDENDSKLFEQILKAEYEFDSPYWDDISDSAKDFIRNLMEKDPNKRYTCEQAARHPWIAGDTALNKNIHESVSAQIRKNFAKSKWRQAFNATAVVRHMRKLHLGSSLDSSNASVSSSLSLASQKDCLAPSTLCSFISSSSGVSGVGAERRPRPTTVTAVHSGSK
Ribosomal protein S6 kinase alpha-6 (Homo sapiens), sequence (Q9UK32 whole entry): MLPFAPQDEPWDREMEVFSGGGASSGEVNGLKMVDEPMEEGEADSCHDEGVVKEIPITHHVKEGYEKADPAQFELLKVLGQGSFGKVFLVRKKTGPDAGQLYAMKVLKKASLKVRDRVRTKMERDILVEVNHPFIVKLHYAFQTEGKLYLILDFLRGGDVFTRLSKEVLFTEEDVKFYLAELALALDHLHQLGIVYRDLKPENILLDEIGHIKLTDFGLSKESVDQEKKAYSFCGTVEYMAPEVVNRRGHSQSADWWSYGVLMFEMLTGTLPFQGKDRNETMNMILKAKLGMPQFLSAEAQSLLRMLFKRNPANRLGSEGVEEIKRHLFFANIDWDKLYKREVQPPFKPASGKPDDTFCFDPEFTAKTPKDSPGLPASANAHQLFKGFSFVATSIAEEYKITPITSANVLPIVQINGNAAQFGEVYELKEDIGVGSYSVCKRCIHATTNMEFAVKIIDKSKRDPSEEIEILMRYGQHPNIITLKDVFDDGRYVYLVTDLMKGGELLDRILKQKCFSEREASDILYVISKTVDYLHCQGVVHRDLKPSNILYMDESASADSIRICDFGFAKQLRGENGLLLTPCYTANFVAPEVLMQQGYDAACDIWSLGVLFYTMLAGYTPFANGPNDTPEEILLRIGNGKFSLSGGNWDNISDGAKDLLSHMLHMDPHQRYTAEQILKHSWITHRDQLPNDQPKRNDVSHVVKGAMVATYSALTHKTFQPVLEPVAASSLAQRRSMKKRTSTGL

Compound | inhibition [1] [%] | inhibition [2] [%] | inhibition [3] [%] | inhibition [4] [%] | inhibition [5] [%] | inhibition [6] [%] | inhibition [7] [%] | inhibition [8] [%] | inhibition [9] [%] | inhibition [10] [%] | inhibition [11] [%] | inhibition [12] [%] | inhibition [13] [%] | inhibition [14] [%] | inhibition [15] [%] | inhibition [16] [%] | inhibition [17] [%] | inhibition [18] [%] | inhibition [19] [%] | inhibition [20] [%]
Cc1cccc(Nc2ncc(-c3ccccc3)o2)c1 | 2.13 | 1.63 | 2.62 | 3.96 | 2.16 | 0.65 | 1.3 | 3.82 | 4.04 | 4.67 | 6.16 | 2.69 | 19.2 | 0.14 | 0.64 | 1.19 | 4.26 | 1.45 | 3.78 | 4.05
COc1cc2c(cc1Nc1nc(Nc3ccsc3C(N)=O)c3cc[nH]c3n1)N(C(=O)CN(C)C)CCC2(C)C | 49.6 | 3.7 | 4.59 | 2.95 | 2.79 | 2.75 | 4.25 | 6.5 | 7.07 | 6.92 | 7.54 | 5.54 | 9.13 | 4.27 | 6.36 | 4.89 | 4.71 | 5.46 | 30.8 | 4.03
COc1cccc(-c2c[nH]c3c(N/N=C/c4ccncc4)ncnc23)c1 | 10.6 | 4.36 | 19.1 | 4.85 | 18.2 | 2.69 | 1.84 | 1.39 | 6.84 | 0.02 | 7.68 | 4.85 | 38.5 | 3.83 | 21.4 | 4.82 | 29.8 | 2.11 | 4.07 | 3.48
CC(C)(CO)CNC(=O)c1ccc2c(c1)/C(=N/Nc1ccc(S(N)(=O)=O)cc1)C(=O)N2 | 9.45 | 0.94 | 8.72 | 0.65 | 3.3 | -2.66 | 3.04 | 26 | 72.3 | 6.91 | 33.7 | 19.7 | 58.6 | 6.46 | 37.7 | 11.6 | 52.2 | 0.39 | 1.92 | -0.2
